Compound activity as filed in PubChem.
RE007 growth inh – less growth of the S. pombe RE007 Vpr strain | S. pombe RE007 Vpr strain, BacTiter-Glo ATP luminescence, 24 h | Potency, µM (doses to about 92.2 µM), without a hit: at the highest dose activity change, negative = less growth, usual class: inhibitors | 360,000 compounds, 0.21% hits | AID 651644; active = well fitted falling curve with a large enough effect; inconclusive = small, poorly fitted or top-dose-only effect; inactive = no such curve, though single readings can be large or run the other way; also: potency is read from the fitted curve at half-maximal effect; % is scaled to controls: 0 for no effect and ±100 for the full control effect; nearly all actives have a fitted effect of over 50% in size
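Fission yeast strain RE007, carrying one chromosomally integrated HIV-1 vpr copy, was seeded at OD 0.01 in PMG+AL medium with 23 nL pinned compound. After 24 h at 30 °C and 99% humidity, viability was read by BacTiter-Glo luminescence.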
CHX counter – counter-screen hit for Shiga toxin inhibitors, cycloheximide; cell reporter, cycloheximide protein synthesis inhibition counterscreen; 300,000 compounds, 12% hits; max response, %; in the data active = max response mostly above about 13%, no sharp cut-off; inactive = mostly below about 14%; also: read at 38.3 µM for the half of the compounds with a filed dose; 0% is about no effect
LmPK inh – blocks Leishmania mexicana pyruvate kinase activity | 290,000 compounds, 0.37% hits | purified LmPK, Kinase-Glo ATP luminescence, 1 h | Potency, µM (doses to about 57.5 µM), for the others: at the highest dose activity change, negative = inhibition, hits mostly inhibitors; also: potency is read from the fitted curve at half-maximal effect; % is scaled to controls: 0 for no effect and ±100 for the full control effect
Target sequence (Q27686 whole entry, looked up): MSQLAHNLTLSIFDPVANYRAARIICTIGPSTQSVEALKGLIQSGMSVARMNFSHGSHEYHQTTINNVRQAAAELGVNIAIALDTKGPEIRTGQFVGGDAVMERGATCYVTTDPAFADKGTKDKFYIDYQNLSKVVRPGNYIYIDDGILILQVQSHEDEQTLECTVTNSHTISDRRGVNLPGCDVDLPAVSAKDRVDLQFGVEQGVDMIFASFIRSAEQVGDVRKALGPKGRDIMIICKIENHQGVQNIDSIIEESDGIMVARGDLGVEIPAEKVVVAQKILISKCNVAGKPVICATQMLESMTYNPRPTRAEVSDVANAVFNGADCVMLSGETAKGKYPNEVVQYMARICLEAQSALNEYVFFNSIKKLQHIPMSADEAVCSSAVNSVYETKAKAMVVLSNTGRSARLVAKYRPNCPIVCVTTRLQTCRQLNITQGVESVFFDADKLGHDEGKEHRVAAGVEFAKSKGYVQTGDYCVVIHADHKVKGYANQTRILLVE
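In 50 mM imidazole pH 7.2 with 7 mM MgCl2, LmPK (0.1 nM) turned over PEP (0.5 mM) and ADP (0.1 mM) for 1 h at room temperature. Luciferase read-out of ATP.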
FBPA Giardia inh – inhibitors of Giardia lamblia fructose-1,6-bisphosphate aldolase; purified Giardia FBPA; Potency, µM (doses to about 59.6 µM), inactives show at the top dose activity, negative = inhibition, actives largely listed as inhibitors; 290,000 compounds, 0.71% hits; AID 2451; also: potency is read from the fitted curve at half-maximal effect; % is scaled to controls: 0 for no effect and ±100 for the full control effect; nearly all actives have a fitted effect of over 55% in size
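Giardia FBPA (40 nM reagent) was preincubated 10 min at RT with compound (up to 57.5 uM final), then substrate plus GAPDH/TPI/NAD/arsenate coupling system with diaphorase/resazurin was added; resorufin fluorescence (525/598 nm) was read after 20 min.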
Shiga toxin inh – Shiga toxin inhibition | Vero cells, Shiga toxin protein synthesis inhibition reporter | inhibition, % at 38.7 µM | 290,000 compounds, 9.2% hits; in the data active = inhibition mostly above about 28%, no sharp cut-off; inactive = mostly below about 43%; also: 0% is about no effect
TbPYK inhibitor – inhibitors of Trypanosoma brucei pyruvate kinase. Q57TT1. TbPYK enzyme, Kinase-Glo Plus ATP luminescence, 45 min. Potency, µM (titrated, usually from 76.8 µM), without a hit: at the top dose activity, negative = inhibition, usual class: inhibitors. 410,000 compounds, 0.12% hits. AID 624173; also: potency is read from the fitted curve at half-maximal effect; % is scaled to controls: 0 for no effect and ±100 for the full control effect; nearly all actives have a fitted effect of over 50% in size
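TbPYK + substrate in 50 mM TEA pH 7.2, 100 mM KCl, 10 mM MgCl2, 0.05% BSA, 0.01% Tween-20; cpd pinned; ADP 130 uM final; 45 min RT; Kinase-Glo Plus 10 min; luminescence endpoint.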
* = called active by the depositor; ? = inconclusive; nt = no result given; + = active, no number; ! = not active in a repeat; [ ] = another dose, or the depositor's remark. The entries come from a sample that favours hits as a whole. Unless noted, calls follow the shape of the dose curve; as a rule, active = well fitted curve in the direction sought with a large enough effect; inconclusive = small, poorly fitted or top-dose-only effect, or another doubt; inactive = no such curve, though single readings can be large; an effect the other way counts as inactive or inconclusive.

SMILES	RE007 growth inh	CHX counter	LmPK inh	FBPA Giardia inh	Shiga toxin inh	TbPYK inhibitor
COC(=O)c1ccc(NC(c2ccc(Cl)cc2)P(=O)(OC)OC)cc1 (configuration not stated)	18%	32*	9%	0%	20	-12%
Cc1ccc(S(=O)(=O)NC(=O)c2cc(C)n(-c3ccccc3)c2C)cc1	7%	8	1%	23%	-23	-10%
C/C(=N\NC(=O)c1cccc(N/N=C(\C)c2ccccc2)c1)c1ccccc1	-11%	72*	-12%	-2%	144*	-4%
CCC(=O)c1ccc(SC(=O)N(C)C)cc1O	9%	15*	1%	-1%	27	-2%
Cc1nonc1C(=O)N/N=C/c1cc2c(cc1Br)OCO2	5%	28*	-13%	-12%	46	-1%
O=C(NCCc1ccc(Cl)cc1)c1cc(-c2ccc(Cl)cc2)n[nH]1	nt	nt	nt	nt	nt	-12%
COc1ccccc1N1CCN(S(C)(=O)=O)CC1	-2%	12	9%	7%	12	-3%
Nc1ccc2oc(-c3ccccn3)nc2c1	-15%	34*	?	?	71*	-11%
COc1ccc(CC(=O)N(CC2CCCO2)c2nc3ccccc3s2)cc1 (configuration not stated)	-7%	27*	5%	-5%	11	-2%
CCCc1cc(C(=O)N2CCCC(Cc3cccc(Cl)c3)(C(=O)OCC)C2)n(C)n1 (configuration not stated)	-7%	18	9%	11%	65*	-2%
Clc1ccc2nc(-c3ccc(Cl)nc3)[nH]c2c1	-1%	24*	-2%	-21%	53*	-15%
O=c1[nH]c2cc3ccccc3cc2nc1C(F)(F)F	-27%	5	-4%	1%	-8	3%
CCOC(=O)OCC1OC(C#CC(C)(C)C)C=CC1OC(=O)OCC (configuration not stated)	nt	nt	nt	1%[12.9 µM]	nt	nt
Cc1c(CC(=O)NC(C)C)c(=O)oc2cc3c(cc12)CCC(C)(C)O3	6%	35*	-5%	-7%	54*	-4%
CC(C)(C)c1nnc(NC(=O)NS(=O)(=O)c2ccccc2)s1	17%	23*	-1%	0%	29	4%
C[C@H](NS(=O)(=O)c1ccc(Cl)cc1)C(=O)OCC(=O)NCCc1ccc(S(N)(=O)=O)cc1	-5%	nt	nt	nt	nt	3%
CCn1cc(C(=O)NC(=S)Nc2ccccc2[N+](=O)[O-])cn1	-15%	35*	0%	nt	58*	0%
Cc1ccccc1C(=O)N1CCC(C(=O)N(CC(C)C)c2c(N)n(Cc3ccccc3)c(=O)[nH]c2=O)CC1	-14%	nt	nt	nt	nt	3%
COc1cc2c(cc1NC(=O)Nc1ccc(C)cc1)oc1ccccc12	-19%	19*	2%	-4%	28	2%
Cc1cc(Nc2ccc(C)c(C)c2)c2ccccc2n1	-20%	-5	9%	0%	-8	-6%
COc1cccc(NC2SC(=O)N(c3ccccc3)C2=O)c1 (configuration not stated)	-2%	43*	0%	-1%	61*	1%
Cc1cccc(COCCN2CCN(S(=O)(=O)c3ccccc3)CCC2=O)c1	-15%	-6	9%	0%	9	2%
CSc1ccc(/C=C/C(=O)c2c(O)cc(C)oc2=O)cc1	-27%	37*	?	-5%	52*	-6%
Cc1ccc(C(=O)Nc2ncc(C)s2)s1	20%	17*	-6%	-13%	42	0%
O=S(=O)(c1ccc(-c2cc(C(F)(F)F)on2)s1)N1CCN(c2ccc(F)cc2)CC1	nt	nt	nt	nt	nt	1%
SMILES	RE007 growth inh	CHX counter	LmPK inh	FBPA Giardia inh	Shiga toxin inh	TbPYK inhibitor
CC(=O)N/C(=N\c1nc(C)cc(C)n1)Nc1ccc2ccccc2c1	-4%	40*	12%	0%	125*	-21%
O=C(NC(=S)Nc1ccc(N2CCOCC2)c(Cl)c1)C(c1ccccc1)c1ccccc1	-3%	2	3%	20%	-1	3%
CC(C)c1ccc(Nc2ncccc2C(=O)O)cc1	-8%	43*	-13%	?	15	4%
CC(C)c1ncc(C(O)c2ccccc2)n1C (configuration not stated)	-4%	-1	1%	5%	8	5%
CCC(Oc1ccccc1C)C(=O)N1CCCN(C)CC1 (configuration not stated)	-1%	-2	0%	1%	-10	1%
O=c1[nH]cnc2scc(-c3ccccc3)c12	13%	-2	-3%	-6%	-6	-12%
Cc1ccsc1C(=O)Nc1ccc2c(c1)OCCO2	-24%	29*	16µM*	-8%	27*	?
Cc1cc(C)nc(N2CCC(C(=O)NNC(=O)c3ccccc3)CC2)n1	1%	-3	-6%	4%	-8	9%
CCN1CCN(c2cc(C)c3cc(NC(=O)/C=C/c4cccc(Cl)c4)ccc3n2)CC1	nt	nt	nt	nt	nt	1%
CC(NS(=O)(=O)c1ccc(Cl)c(Cl)c1)C(=O)OCC(=O)Nc1ccc2c(c1)OCO2 (configuration not stated)	-16%	-2	0%	-5%	20	-6%
CCOc1ccc(-c2noc(COC)n2)cc1OC	-7%	21*	-5%	1%	23	-8%
Cc1ccc(C)c(NC(=O)Nc2ccc3c(c2)OCO3)c1	-7%	47*	0%	nt	55*	3%
CCOC(=O)c1ccc2c(c1)N(Cc1cccc(C(F)(F)F)c1)C(=O)c1ccccc1S2(=O)=O	nt	nt	nt	nt	nt	2%
Cc1cc(C(F)(F)F)n2ncc(-c3ccc(F)cc3)c2n1	6%	6	-7%	6%	2	-13%
CC(C)c1ccc(NC(=O)c2snc3ccc(Cl)cc23)cc1	-3%	39*	-6%	-12%	74*	1%
O=C(Nc1ccc(-c2ccc([N+](=O)[O-])cc2)cc1)c1ccccc1F	11%	16	-4%	-1%	12	3%
O=C(c1cnn(-c2ccccc2)c1)c1ccccc1O	-7%	70*	?	0%	75*	-4%
N#CCC(=O)Nc1ccc(C(=O)Nc2cccc(S(=O)(=O)N3CCCC3)c2)cc1	8%	nt	nt	nt	nt	2%
CC(=O)c1cccc(NC(=O)c2cc(C(C)C)on2)c1	-16%	40*	5%	-20%	84*	1%
N[C@@H](C(=O)N[C@@H]1C(=O)N2C(C(=O)O)=C(Cl)CS[C@H]12)c1ccccc1	-1%	-2	4%	20µM*!	-4	-9%
Cc1ccc(-c2noc(CNS(=O)(=O)c3ccccc3)n2)cc1	-4%	43*	0%	nt	39*	-6%
Cc1oc(-c2nc3ccccc3n2C)cc1C(=O)c1ccccc1	?	27*	13µM*	-27%	+	32µM*
FC(F)(F)c1ccc(-c2nc3ccccc3s2)cc1	-2%	nt	nt	nt	nt	-11%
